{
  "source": "PubChem BioAssay AID2315",
  "about": "(National Center for Advancing Translational Sciences (NCATS), 2010)",
  "note": "The whole screen tested about 290,000 compounds, of which about 27,000 (9.3%) were called active. This is one part of a sample in which actives are shown more often than they occur. No stated cut-off is given here; in the data, active means inhibition mostly above about 28% (no sharp cut-off); inactive means mostly below about 43%.",
  "data": [
    {"assay": "A qHTS for Small Molecule Inhibitors of Shiga Toxin; further: 0% is about no effect", "conditions": "Vero cells, Shiga toxin protein synthesis inhibition reporter; at 38.7 µM, hits give high values", "values": [
      {"smiles": "O=C(Cn1nc([N+](=O)[O-])nc1Br)NC1CCCCC1", "inhibition": "-1.71% (inactive)"},
      {"smiles": "Cc1occc1C(=O)NC1CCCN(Cc2ccc(CC(C)C)cc2)C1", "note": "(configuration not stated)", "inhibition": "-8.21% (inactive)"},
      {"smiles": "O=C(Nc1ccccc1)OCc1cc(-c2ccc(Cl)cc2)on1", "inhibition": "-25% (inactive)"},
      {"smiles": "COc1ccc(C2CC(c3cccs3)=NN2c2ccccc2)cc1", "note": "(configuration not stated)", "inhibition": "83% (active)"},
      {"smiles": "Cc1cccc(N2CCN(C(C)C(=O)N3CCc4ccccc43)CC2)c1C", "note": "(configuration not stated)", "inhibition": "12.5% (inactive)"},
      {"smiles": "C#CC(CCN1CCCCC1)(OC)c1ccccc1", "note": "(configuration not stated)", "inhibition": "-17.9% (inactive)"},
      {"smiles": "CCCc1nc2ccccc2c(=O)n1NC(=O)c1c(O)c2ccccc2[nH]c1=O", "inhibition": "110% (active)"},
      {"smiles": "CCN(CC)S(=O)(=O)c1ccc(N2CCCC2)c(NS(=O)(=O)c2cccs2)c1", "inhibition": "21% (inactive)"},
      {"smiles": "O=C(CC(NC(=O)c1ccccc1)c1ccccc1)Nc1ccc(F)c(F)c1", "note": "(configuration not stated)", "inhibition": "12.4% (inactive)"},
      {"smiles": "CN1/C(=c2/s/c(=C3/C(=O)N(c4ccccc4)NC3=Nc3ccccc3)n(C)c2=O)C(C)(C)c2ccccc21", "inhibition": "-12.9% (inactive)"},
      {"smiles": "Cc1cccn2c(=O)c3cc(C(=O)NCC4CCCO4)c(=N)n(Cc4ccc(F)cc4)c3nc12", "note": "(configuration not stated)", "inhibition": "-2.34% (inactive)"},
      {"smiles": "Cc1cccc(N(C(=O)c2csnn2)C(C(=O)NCc2ccccc2)c2ccncc2)c1", "note": "(configuration not stated)", "inhibition": "-9.04% (inactive)"},
      {"smiles": "Cc1cc(N2CCCC2)n2nc(C)c(-c3ccccc3)c2n1", "inhibition": "24.9% (inactive)"},
      {"smiles": "CN(c1cccc(NC(=O)Nc2ccc(Cl)cc2)c1)S(C)(=O)=O", "inhibition": "66.3% (active)"},
      {"smiles": "O=C(NCCc1c[nH]c2ccccc12)C1CCN(Cc2ccc(Br)cc2)CC1", "inhibition": "-4.77% (inactive)"},
      {"smiles": "COc1ccc(S(=O)(=O)N2CCOC2CNC(=O)C(=O)NCc2ccc(F)cc2)cc1", "note": "(configuration not stated)", "inhibition": "-3.23% (inactive)"},
      {"smiles": "COc1ccc(N2C(=O)NC(NS(=O)(=O)c3ccc(Cl)cc3)(C(F)(F)F)C2=O)cc1", "note": "(configuration not stated)", "inhibition": "-3.26% (inactive)"},
      {"smiles": "Cc1cc(C)n(-c2nnc(N3CCN(c4ccccc4)CC3)nn2)n1", "inhibition": "35.7% (active)"},
      {"smiles": "COc1ccccc1CNC(=O)[C@@H]1CCCN1C(=O)[C@@H]1Cc2ccccc2CN1C(=O)OC(C)(C)C", "inhibition": "-9.37% (inactive)"},
      {"smiles": "Cc1ccccc1NC(=O)C1CCN(C(=O)NC2CCCCC2)CC1", "inhibition": "-5.42% (inactive)"},
      {"smiles": "CC1CC(C)CN(S(=O)(=O)c2cccc3nonc23)C1", "note": "(configuration not stated)", "inhibition": "-8.46% (inactive)"},
      {"smiles": "C/C(N)=C(/C#N)C(=O)COC(=O)C1=NN(c2ccccc2)C(=O)CC1", "inhibition": "-13.8% (inactive)"},
      {"smiles": "COc1cc(OC)c(NS(=O)(=O)c2cn(C)cn2)cc1Cl", "inhibition": "11.1% (inactive)"},
      {"smiles": "C/C(N)=C(/C#N)C(=O)COC(=O)c1cc(-c2cccc(Br)c2)nc2ccccc12", "inhibition": "5.3% (inactive)"},
      {"smiles": "NC(=O)c1nsc(C(=O)N(CCCN2CCOCC2)C(C(=O)NC2CCCCC2)c2ccc(Cl)cc2)c1N", "note": "(configuration not stated)", "inhibition": "-2.14% (inactive)"},
      {"smiles": "CC(C)(C)c1ccc(/C=C/C(=O)Nc2ncccn2)cc1", "inhibition": "-4.53% (active)"},
      {"smiles": "NS(=O)(=O)c1ccc(CCNS(=O)(=O)c2cccc3cccnc23)cc1", "inhibition": "-5.83% (inactive)"}
    ]}
  ]
}
